Experimental data reported in PubChem BioAssay (NCATS).
Records with an inconclusive call do not appear. Where a call stands in place of a potency, no number is given. Calls of active or inactive are those of the source. Calls follow the shape of the dose curve; as a rule, active = well fitted inhibition curve with a large enough effect; inconclusive = small, poorly fitted or top-dose-only effect; inactive = flat fitted curve, though single readings scatter.

Assays:
Test in all cases: qHTS profiling for inhibitors of Plasmodium falciparum proliferation (AID 504749); also: nearly all actives have a fitted effect of over 60% in size
Conditions in all cases: P. falciparum in erythrocytes, SYBR Green DNA, 72 h; series mostly up to 28.7 µM
[1] = system: ATS95
Method in brief: (§1)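 SYBR Green fluorescence (ex 485 nm, em 535 nm) reports parasite DNA after 72 h compound exposure of infected red cells at 0.3% parasitemia, 2.5% hematocrit; signal normalized to 0.29 uM artemisinin and vehicle wells.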

[2] = system: C2A
Method in brief: as §1

[3] = system: CP185
Method in brief: as §1

[4] = system: CP192
Method in brief: as §1

[5] = system: CP194
Method in brief: as §1

[6] = system: CP201
Method in brief: as §1

[7] = system: CP211
Method in brief: as §1

[8] = system: CP191
Method in brief: as §1

[9] = system: CP215
Method in brief: as §1

[10] = system: CP203
Method in brief: as §1
Potency is read from the fitted curve at half-maximal effect.

N#CC(C#N)=Cc1ccc(O)c(O)c1
Potency [1]: inactive
Potency [2]: inactive
Potency [3]: inactive
Potency [4]: inactive
Potency [5]: inactive
Potency [6]: inactive
Potency [7]: inactive

CC[N+]1(C)CCCC(OC(=O)C(O)(c2ccccc2)c2ccccc2)C1 (configuration not stated)
Potency [1]: inactive
Potency [2]: inactive
Potency [3]: inactive
Potency [8]: inactive
Potency [4]: inactive
Potency [5]: inactive
Potency [6]: inactive
Potency [7]: inactive
Potency [9]: inactive

CC1OC(C)OC(C)O1 (configuration not stated)
Potency [1]: inactive
Potency [2]: inactive
Potency [3]: inactive
Potency [8]: inactive
Potency [4]: inactive
Potency [5]: inactive
Potency [6]: inactive
Potency [7]: inactive
Potency [9]: inactive

O=c1[nH]c2ccccc2n1C1CCN(CCCC(c2ccc(F)cc2)c2ccc(F)cc2)CC1
Potency [1]: inactive
Potency [2]: inactive
Potency [3]: inactive
Potency [4]: inactive
Potency [6]: inactive
Potency [10]: inactive
Potency [9]: 13.5 µM (active)

Oc1cc(Cl)ccc1Oc1ccc(Cl)cc1Cl
Potency [1]: 10 µM (active)
Potency [8]: 11.2 µM (active)
Potency [4]: 12 µM (active)
Potency [5]: 13.5 µM (active)
Potency [9]: 13.5 µM (active)

CCN(C(C)=O)c1cccc(-c2ccnc3c(C#N)cnn23)c1
Potency [1]: inactive
Potency [2]: inactive
Potency [3]: inactive
Potency [8]: inactive
Potency [5]: inactive
Potency [6]: inactive
Potency [7]: inactive
Potency [9]: inactive

CN1C(=S)CN=C(c2ccccc2)c2cc(Cl)ccc21
Potency [1]: inactive
Potency [2]: inactive
Potency [3]: inactive
Potency [8]: inactive
Potency [5]: inactive
Potency [6]: inactive
Potency [7]: inactive
Potency [9]: inactive

N[C@@H](Cc1ccc(N(CCCl)CCCl)cc1)C(=O)O
Potency [4]: inactive
Potency [6]: inactive
Potency [7]: inactive
Potency [9]: inactive

Cc1cccc(C)c1NC1=NCCCS1
Potency [2]: inactive
Potency [8]: inactive
Potency [4]: inactive

CN1C[C@H](CNC(=O)OCc2ccccc2)C[C@@H]2c3cccc4c3c(cn4C)C[C@H]21
Potency [1]: 11.2 µM (active)
Potency [2]: 8.91 µM (active)
Potency [3]: 8.91 µM (active)
Potency [7]: 9.53 µM (active)

Oc1ccc(Cl)cc1Cc1ccccc1
Potency [2]: inactive
Potency [3]: inactive
Potency [6]: inactive
Potency [7]: inactive

Cc1ccc(S(=O)(=O)N[C@@H](CCCCN)C(=O)CCl)cc1
Potency [2]: 11.2 µM (active)
Potency [8]: 8.91 µM (active)
Potency [4]: inactive
Potency [6]: inactive
Potency [7]: inactive
Potency [9]: inactive

Fc1ccc(C(OCCN2CCN(CCCc3ccccc3)CC2)c2ccc(F)cc2)cc1
Potency [1]: 7.94 µM (active)
Potency [2]: 11.2 µM (active)
Potency [3]: 10 µM (active)
Potency [8]: 10 µM (active)
Potency [7]: 13.5 µM (active)

Cc1ccc(-c2nc3ccc(C)cn3c2CC(=O)N(C)C)cc1
Potency [1]: inactive
Potency [2]: inactive
Potency [3]: inactive
Potency [4]: inactive
Potency [5]: inactive
Potency [6]: inactive
Potency [7]: inactive
Potency [9]: inactive

CC(C)NCC(O)c1ccccc1Cl (configuration not stated)
Potency [1]: 11.2 µM (active)
Potency [6]: inactive

CC[C@@H](CO)NC(=O)[C@@H]1C=C2c3cccc4[nH]cc(c34)C[C@H]2N(C)C1
Potency [1]: inactive
Potency [2]: inactive
Potency [3]: inactive
Potency [8]: inactive
Potency [5]: inactive
Potency [6]: inactive
Potency [7]: inactive
Potency [9]: inactive

CC(C)(C)NCC(O)c1cc(Cl)c(N)c(Cl)c1 (configuration not stated)
Potency [2]: inactive
Potency [6]: inactive
Potency [7]: inactive

CC(C)(N)Cc1ccc(Cl)cc1
Potency [2]: inactive
Potency [3]: inactive
Potency [8]: inactive
Potency [4]: inactive
Potency [6]: inactive
Potency [7]: inactive
Potency [9]: inactive

COc1ccc(C(CN(C)C)C2(O)CCCCC2)cc1 (configuration not stated)
Potency [1]: inactive
Potency [2]: inactive
Potency [3]: inactive
Potency [8]: inactive
Potency [4]: inactive
Potency [6]: inactive
Potency [7]: inactive
Potency [9]: inactive

C=C1CC[C@@]2(O)[C@H]3Cc4ccc(O)c5c4[C@@]2(CCN3CC2CC2)[C@H]1O5
Potency [1]: inactive
Potency [2]: inactive
Potency [3]: inactive
Potency [4]: inactive
Potency [5]: inactive
Potency [6]: inactive
Potency [7]: inactive
Potency [9]: inactive

NCC1(CC(=O)O)CCCCC1
Potency [1]: inactive
Potency [2]: inactive
Potency [3]: inactive
Potency [8]: inactive
Potency [4]: inactive
Potency [5]: inactive
Potency [6]: inactive
Potency [7]: inactive
Potency [9]: inactive
